From the supplement of paper PMC11732987, “Enantioselective OTUD7B fragment discovery through chemoproteomics screening and high-throughput optimisation” (Communications Chemistry, 2025)

Key:
Assay in all cases: log2 ratio of Biotin-Ahx-Ub-VS probe labelling (fragment/DMSO); higher = less target engagement (more negative = stronger competition), active = hit call of the paper (q ≤ 0.05, log2 ratio ≤ -1)
Conditions in all cases: compound concentration: 200 uM; treatment time: 3 h
USP34 = USP34 (UniProt Q70CQ2)
USP34, sequence (Q70CQ2 whole entry, the tested form may be a part): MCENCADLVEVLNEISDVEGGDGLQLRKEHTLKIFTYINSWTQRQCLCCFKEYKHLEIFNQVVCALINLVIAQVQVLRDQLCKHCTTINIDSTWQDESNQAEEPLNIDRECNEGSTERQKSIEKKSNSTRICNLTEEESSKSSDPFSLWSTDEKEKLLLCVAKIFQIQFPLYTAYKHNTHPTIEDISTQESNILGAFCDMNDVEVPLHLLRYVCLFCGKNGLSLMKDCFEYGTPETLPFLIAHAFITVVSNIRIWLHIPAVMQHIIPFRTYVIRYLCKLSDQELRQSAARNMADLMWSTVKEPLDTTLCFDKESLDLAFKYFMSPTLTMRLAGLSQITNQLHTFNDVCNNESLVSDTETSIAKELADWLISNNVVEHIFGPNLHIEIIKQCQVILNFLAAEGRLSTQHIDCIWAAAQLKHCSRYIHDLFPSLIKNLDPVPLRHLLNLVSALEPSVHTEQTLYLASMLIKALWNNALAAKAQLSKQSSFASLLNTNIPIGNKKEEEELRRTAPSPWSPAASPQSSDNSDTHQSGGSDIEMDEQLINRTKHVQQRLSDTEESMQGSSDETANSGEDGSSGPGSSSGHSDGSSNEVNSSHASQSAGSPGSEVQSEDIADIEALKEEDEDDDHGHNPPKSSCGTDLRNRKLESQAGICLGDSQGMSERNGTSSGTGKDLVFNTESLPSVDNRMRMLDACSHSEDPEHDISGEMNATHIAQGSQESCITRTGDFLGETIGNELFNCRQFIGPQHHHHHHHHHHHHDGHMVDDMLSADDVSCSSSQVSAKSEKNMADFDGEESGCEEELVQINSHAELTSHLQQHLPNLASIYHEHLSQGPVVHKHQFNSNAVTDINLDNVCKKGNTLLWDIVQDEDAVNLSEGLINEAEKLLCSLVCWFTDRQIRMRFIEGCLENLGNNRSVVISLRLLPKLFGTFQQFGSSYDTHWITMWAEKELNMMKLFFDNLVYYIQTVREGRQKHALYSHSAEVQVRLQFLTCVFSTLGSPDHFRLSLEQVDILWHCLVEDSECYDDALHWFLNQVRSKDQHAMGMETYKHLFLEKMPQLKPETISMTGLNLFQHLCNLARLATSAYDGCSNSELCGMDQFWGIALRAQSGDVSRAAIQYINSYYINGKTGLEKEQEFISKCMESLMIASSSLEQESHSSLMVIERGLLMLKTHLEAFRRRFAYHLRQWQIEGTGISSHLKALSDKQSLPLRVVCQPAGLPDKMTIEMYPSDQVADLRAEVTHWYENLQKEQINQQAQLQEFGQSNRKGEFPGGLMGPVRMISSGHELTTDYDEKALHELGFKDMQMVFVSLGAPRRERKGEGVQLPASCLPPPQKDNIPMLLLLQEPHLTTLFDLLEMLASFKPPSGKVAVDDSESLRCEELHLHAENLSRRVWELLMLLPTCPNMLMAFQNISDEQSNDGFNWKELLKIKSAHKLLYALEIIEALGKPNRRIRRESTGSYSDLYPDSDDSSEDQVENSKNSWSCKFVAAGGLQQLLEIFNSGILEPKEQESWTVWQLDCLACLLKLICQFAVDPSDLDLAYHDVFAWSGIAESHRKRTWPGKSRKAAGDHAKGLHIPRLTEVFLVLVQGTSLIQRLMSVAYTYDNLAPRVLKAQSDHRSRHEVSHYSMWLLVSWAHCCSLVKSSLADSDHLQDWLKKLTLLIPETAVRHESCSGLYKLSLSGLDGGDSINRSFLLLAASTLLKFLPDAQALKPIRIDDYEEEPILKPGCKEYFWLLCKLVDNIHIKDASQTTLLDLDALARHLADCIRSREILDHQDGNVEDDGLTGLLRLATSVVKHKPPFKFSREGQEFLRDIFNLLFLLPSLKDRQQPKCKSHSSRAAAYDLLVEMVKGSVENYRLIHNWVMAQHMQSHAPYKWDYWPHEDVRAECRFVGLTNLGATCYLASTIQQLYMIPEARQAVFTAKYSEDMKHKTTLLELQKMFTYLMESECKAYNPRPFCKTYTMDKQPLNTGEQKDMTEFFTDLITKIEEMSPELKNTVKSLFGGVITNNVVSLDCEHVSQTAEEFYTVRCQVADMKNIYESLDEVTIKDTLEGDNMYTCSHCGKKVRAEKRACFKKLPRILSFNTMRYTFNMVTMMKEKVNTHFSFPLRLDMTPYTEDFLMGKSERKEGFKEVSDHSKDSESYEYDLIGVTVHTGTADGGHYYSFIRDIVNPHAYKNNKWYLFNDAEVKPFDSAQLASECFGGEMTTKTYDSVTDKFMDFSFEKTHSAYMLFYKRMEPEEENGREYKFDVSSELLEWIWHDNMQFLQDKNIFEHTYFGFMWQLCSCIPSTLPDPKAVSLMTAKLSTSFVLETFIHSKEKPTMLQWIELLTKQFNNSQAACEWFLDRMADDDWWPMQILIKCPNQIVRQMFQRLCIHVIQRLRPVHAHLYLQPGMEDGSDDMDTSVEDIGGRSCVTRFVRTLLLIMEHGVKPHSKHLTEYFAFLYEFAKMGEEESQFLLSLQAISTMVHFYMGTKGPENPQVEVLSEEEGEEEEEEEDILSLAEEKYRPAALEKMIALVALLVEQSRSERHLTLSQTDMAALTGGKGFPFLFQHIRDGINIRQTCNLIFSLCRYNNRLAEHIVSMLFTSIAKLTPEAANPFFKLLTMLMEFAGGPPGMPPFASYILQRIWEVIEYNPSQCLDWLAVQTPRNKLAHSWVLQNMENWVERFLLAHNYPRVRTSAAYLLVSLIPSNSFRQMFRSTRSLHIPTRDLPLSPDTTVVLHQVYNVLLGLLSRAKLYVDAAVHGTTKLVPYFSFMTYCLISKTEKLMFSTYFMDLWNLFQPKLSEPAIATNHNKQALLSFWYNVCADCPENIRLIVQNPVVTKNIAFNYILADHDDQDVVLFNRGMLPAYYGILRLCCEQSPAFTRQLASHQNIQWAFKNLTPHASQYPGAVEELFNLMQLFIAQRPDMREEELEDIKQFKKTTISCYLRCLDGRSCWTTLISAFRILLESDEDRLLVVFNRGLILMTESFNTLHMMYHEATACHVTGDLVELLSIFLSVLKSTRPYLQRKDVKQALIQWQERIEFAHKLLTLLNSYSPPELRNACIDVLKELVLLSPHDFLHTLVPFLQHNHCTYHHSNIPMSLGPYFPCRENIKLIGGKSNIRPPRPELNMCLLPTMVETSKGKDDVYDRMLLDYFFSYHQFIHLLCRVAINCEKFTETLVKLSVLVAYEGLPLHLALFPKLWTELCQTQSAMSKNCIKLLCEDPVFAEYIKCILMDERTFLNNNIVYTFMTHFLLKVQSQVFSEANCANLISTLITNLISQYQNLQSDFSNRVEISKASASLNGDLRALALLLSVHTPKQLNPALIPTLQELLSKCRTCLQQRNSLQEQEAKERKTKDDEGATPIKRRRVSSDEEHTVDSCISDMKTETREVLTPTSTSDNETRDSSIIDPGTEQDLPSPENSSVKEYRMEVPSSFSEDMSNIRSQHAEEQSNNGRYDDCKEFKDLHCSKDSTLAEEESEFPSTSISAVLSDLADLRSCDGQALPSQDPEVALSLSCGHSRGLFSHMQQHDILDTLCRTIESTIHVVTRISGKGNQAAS
Outline: (§1)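 Each value is an average log2 ratio of fragment to vehicle, tested by unpaired t-test. The underlying Spectronaut label-free quantities were global-median-normalised, and only proteins with ≥2 unique peptides were included. Triplicate HEK293T lysate samples (495 µg) were exposed to fragment at 200 µM or vehicle for 3 h, then to Biotin-Ahx-Ub-VS at 0.5 µM final for 1 h, before NeutrAvidin enrichment of labelled DUBs, LysC and trypsin digestion, and diaPASEF LC-MS/MS.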

USP36 = molecular target: T1, USP36 (UniProt Q9P275)
T1 sequence (whole entry): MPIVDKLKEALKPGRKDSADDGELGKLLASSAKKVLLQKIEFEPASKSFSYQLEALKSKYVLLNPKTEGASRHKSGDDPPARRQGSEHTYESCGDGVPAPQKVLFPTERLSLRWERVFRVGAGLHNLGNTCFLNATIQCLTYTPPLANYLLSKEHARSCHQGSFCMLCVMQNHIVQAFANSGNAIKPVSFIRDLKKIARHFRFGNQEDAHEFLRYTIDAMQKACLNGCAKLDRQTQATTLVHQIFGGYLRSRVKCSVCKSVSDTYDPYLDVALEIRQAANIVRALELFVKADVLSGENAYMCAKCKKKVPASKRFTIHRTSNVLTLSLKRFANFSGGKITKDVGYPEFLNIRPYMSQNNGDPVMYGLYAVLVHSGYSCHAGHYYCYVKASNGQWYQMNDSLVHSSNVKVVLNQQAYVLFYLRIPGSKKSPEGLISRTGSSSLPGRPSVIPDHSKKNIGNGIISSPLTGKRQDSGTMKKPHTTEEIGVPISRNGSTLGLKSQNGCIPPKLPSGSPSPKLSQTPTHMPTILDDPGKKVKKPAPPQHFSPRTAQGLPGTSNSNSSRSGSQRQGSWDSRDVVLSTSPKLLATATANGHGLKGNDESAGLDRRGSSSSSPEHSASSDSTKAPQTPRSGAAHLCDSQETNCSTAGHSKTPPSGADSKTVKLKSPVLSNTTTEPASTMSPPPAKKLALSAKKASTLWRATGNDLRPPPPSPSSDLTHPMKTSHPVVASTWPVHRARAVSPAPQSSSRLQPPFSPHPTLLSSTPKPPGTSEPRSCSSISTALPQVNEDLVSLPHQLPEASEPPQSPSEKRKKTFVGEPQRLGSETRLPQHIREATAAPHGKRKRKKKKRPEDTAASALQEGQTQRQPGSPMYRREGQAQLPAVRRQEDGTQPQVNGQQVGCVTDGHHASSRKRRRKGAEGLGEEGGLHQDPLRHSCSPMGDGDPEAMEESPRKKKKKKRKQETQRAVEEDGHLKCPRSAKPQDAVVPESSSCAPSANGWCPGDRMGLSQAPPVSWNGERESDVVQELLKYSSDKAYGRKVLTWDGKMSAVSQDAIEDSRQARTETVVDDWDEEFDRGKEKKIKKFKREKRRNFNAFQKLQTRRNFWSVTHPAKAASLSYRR
Outline: as §1

USP38 = molecular target: T2, USP38 (UniProt Q8NB14)
T2 sequence (whole entry): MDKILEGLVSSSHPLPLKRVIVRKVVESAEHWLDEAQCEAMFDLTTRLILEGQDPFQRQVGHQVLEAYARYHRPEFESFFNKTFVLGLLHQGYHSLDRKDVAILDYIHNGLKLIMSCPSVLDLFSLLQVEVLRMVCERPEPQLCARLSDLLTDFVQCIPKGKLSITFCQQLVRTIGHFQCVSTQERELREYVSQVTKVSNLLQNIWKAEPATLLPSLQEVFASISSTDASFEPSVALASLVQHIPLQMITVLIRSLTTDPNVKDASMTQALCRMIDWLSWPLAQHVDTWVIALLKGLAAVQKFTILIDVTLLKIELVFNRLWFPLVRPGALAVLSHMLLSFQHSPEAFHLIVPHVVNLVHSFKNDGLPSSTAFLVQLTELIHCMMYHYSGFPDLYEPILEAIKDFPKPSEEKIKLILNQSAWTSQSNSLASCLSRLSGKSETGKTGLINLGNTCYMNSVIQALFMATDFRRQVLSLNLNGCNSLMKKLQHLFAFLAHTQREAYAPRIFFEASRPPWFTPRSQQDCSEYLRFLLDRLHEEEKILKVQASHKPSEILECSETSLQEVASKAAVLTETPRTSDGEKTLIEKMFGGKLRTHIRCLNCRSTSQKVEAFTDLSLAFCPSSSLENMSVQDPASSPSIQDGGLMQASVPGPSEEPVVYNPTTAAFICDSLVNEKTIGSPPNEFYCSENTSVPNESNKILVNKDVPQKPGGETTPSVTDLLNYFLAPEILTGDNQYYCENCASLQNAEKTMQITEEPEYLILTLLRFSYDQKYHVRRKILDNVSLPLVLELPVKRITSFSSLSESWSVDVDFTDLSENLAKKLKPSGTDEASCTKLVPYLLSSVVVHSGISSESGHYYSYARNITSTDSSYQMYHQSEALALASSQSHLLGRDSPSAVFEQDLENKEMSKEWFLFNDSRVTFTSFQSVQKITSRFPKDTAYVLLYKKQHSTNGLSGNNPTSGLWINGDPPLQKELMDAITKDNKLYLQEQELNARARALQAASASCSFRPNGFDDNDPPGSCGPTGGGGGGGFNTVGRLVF
Outline: as §1

USP39 = molecular target: T3, USP39 (UniProt Q53GS9)
T3 sequence (whole entry): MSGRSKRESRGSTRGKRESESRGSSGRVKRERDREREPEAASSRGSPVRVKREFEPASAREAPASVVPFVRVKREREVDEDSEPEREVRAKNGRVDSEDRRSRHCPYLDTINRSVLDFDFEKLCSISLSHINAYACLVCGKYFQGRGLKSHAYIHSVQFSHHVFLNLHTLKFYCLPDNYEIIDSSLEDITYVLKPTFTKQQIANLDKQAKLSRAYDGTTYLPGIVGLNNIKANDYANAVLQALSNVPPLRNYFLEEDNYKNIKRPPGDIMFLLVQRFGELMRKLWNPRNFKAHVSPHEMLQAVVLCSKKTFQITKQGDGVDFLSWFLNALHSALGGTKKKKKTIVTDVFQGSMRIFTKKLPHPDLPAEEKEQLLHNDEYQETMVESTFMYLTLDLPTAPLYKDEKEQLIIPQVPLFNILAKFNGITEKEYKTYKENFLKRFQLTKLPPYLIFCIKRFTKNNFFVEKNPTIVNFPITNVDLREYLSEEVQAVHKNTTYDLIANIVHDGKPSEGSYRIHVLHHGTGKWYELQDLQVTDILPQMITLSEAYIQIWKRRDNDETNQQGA
Outline: as §1

USP4 = molecular target: T4, USP4 (UniProt Q13107)
T4 sequence (whole entry): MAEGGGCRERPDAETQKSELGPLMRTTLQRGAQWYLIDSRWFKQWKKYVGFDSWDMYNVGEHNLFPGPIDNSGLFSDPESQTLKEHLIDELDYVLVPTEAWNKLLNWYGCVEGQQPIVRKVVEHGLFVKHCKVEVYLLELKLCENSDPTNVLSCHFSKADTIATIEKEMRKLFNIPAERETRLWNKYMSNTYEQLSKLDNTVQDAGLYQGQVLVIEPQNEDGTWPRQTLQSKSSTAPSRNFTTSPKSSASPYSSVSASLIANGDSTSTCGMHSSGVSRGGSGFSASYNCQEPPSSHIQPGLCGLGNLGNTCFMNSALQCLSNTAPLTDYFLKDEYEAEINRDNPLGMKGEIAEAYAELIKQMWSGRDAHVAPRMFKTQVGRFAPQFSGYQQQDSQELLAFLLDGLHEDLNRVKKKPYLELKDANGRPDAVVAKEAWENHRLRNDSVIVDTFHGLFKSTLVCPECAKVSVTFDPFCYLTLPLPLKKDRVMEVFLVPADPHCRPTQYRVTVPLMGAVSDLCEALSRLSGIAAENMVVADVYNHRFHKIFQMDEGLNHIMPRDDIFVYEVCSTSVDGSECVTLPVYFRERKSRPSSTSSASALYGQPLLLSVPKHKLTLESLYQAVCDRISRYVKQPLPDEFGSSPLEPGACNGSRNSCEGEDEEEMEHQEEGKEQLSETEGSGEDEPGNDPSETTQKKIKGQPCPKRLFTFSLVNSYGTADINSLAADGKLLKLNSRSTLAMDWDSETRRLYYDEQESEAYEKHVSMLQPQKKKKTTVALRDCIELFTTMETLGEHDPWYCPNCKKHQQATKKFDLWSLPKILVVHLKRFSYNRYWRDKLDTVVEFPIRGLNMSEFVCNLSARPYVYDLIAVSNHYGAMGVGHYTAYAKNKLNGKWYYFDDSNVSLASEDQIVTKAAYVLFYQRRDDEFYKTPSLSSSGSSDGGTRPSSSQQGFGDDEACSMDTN
Outline: as §1

Measured: log2 ratio of Biotin-Ahx-Ub-VS probe labelling

Cc1ccccc1C1(CNC(=O)CCl)CCOCC1
inactive: USP34 0.051 | USP36 0.0925 | USP38 -0.0365 | USP39 -0.165 | USP4 -0.221
